# Results filed as inconclusive are left out. For some of these results: Entries with a potency or affinity are not part of this list. The source made the active and inactive calls. Unless noted, no rule for the calls is given here.
# Experiments:
# [1] = viability loss in pontine glioma line – cell-based, SU-DIPG-XVII, MIPE5.0, CellTiter-Glo, qHTS, dose response (AID 1347060; cut-off not given, nearly all actives have AC50 up to about 26 µM;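 as to AC50: cells exposed to compound for 48 hours before viability readout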); details: CellTiter-Glo ATP luminescence
# [2] = compounds altering HSF1 focus formation in cells – imaging, Selleck Cancer Library (AID 1347162; in the data active = plate-normalised HSF1 focus index below about 0.46); details: human cells, HSF1 nuclear foci imaging, at 10 µM; SSMD: measured here: HSF1 foci SSMD mean; cell count: measured here: cell number; plate-normalised HSF1 focus index: stronger effect = lower value
# [3] = viability loss in pontine glioma line – cell-based, SU-DIPG-XIII, MIPE4.0, CellTiter-Glo, qHTS, dose response (AID 1347061; cut-off not given, nearly all actives have AC50 up to about 37 µM;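 also: cells exposed to compound for 48 hours before readout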); details: CellTiter-Glo ATP luminescence
# [4] = compounds altering circadian rhythm period length – cell-based, LOPAC library, luminescence reporter (AID 2774); details: circadian reporter cells, at 7 µM, actives lie on both sides;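 also: values are relative to mean of DMSO wells on each plate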
# [5] = test system: Hepatitis C virus NS3 helicase; test: blockers of NS3h binding to ssDNA – biochemical, fluorescence polarization, LOPAC1280 library, primary screen (AID 687035; in the data active = inhibition above about 37%); details: Purified HCV NS3 helicase, Cy5-dT15 ssDNA binding fluorescence polarization; stronger effect = higher value; concentration not given here
# [6] = compounds altering Cy5-DNA-NS3h complex signal – biochemical, LOPAC1280, artefact control for HCV NS3 helicase inhibitor project (AID 687037); details: Cy5-DNA-NS3h complex fluorescence interference counterscreen
# [7] = blockers of cellular phospholipid synthesis – cell-based, LOPAC library, screen 4, primary screen (AID 1347384); details: animal cells, phospholipid biosynthesis inhibition screen; at 10 µM
# [8] = blockers of polyQ-driven CASP3 activation – cell-based (AID 1583); details: polyglutamine-induced caspase-3 activation, cell assay; stronger effect = higher value;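 tested at 10 µM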
# [9] = yeast 75Q aggregation reduction – 75Q-TubU reporter (AID 1593); details: Yeast 75Q polyglutamine aggregation reporter
# [10] = restoration of touch response, mutant HTT neurons – whole organism, C. elegans mechanosensory neurons, N-terminal huntingtin (AID 1599); details: C. elegans polyQ-huntingtin mechanosensory neurons, stronger effect = higher value
# [11] = blockers of cytochrome c efflux from mitochondria – biochemical, purified mitochondria (AID 1603); details: stronger effect = lower value;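 also: mouse liver mitochondria challenged with calcium chloride; signal normalized to the plate average as 100%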
# [12] = polyglutamine aggregate formation blockers (AID 1604); details: polyglutamine-induced protein aggregation inhibition assay; stronger effect = higher value; tested at 2.5 µM
# [13] = glutamate transport activators, MN-1 cells, MN-1 cell line (AID 1612); details: MN-1 motor neuron cells, stronger effect = higher value;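 also: tested at 1 µM final; 0% = mean of DMSO vehicle wells on each plate; positive means more glutamate uptake than control and negative means less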
# [14] = 75Q-TubH aggregate inhibition, S. cerevisiae, yeast (AID 1616); details: S. cerevisiae 75Q-TubH polyglutamine aggregation suppression; stronger effect = higher value
# [15] = GFP-Q80 aggregate reduction, neuronal-like cells, cell-based, NGF-treated PC12, GFPQ80 (AID 1614); details: PC12 NGF-treated GFP-polyQ80 inclusion reduction;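 also: lower means fewer inclusions and 0 means no inclusions at all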
compound,measurement,setting,value
COc1c(C)c2c(c(O)c1C/C=C(\C)CCC(=O)OCCN1CCOCC1)C(=O)OC2,AC50,[1],0.59 µM (active)
same,SSMD,[2],-0.00851
same,cell count,[2],7610
same,plate-normalised HSF1 focus index,[2],0.999 (inactive)
CN1CCN(c2c(F)cc3c(=O)c(C(=O)O)cn4c3c2OCN4C)CC1,outcome,[3],inactive
O=[N+]([O-])c1ccc(O)c2ncccc12,AC50,[1],6.61 µM (active)
CC(C)(Oc1ccc(C2CC2(Cl)Cl)cc1)C(=O)O (stereo not given),period change,[4],0.045 h (inactive)
same,inhibition,[5],-1% (inactive)
same,fluorescence ratio (interference),[6],1 (inactive)
same,outcome,[3],inactive
same,outcome,[7],inactive
CC(=O)Oc1cc(C(C)C)c(OCCN(C)C)cc1C,period change,[4],-0.155 h (inactive)
same,inhibition,[5],-6% (inactive)
same,fluorescence ratio (interference),[6],1 (inactive)
same,outcome,[7],inactive
NCCCNCCSP(=O)(O)O,period change,[4],-0.025 h (inactive)
same,inhibition,[5],-3% (inactive)
same,fluorescence ratio (interference),[6],1 (inactive)
same,outcome,[7],inactive
CC(C)Cn1cnc2c(N)nc3ccccc3c21,outcome,[1],inactive
CNCCCC1c2ccccc2C=Cc2ccccc21,period change,[4],-0.13 h (inactive)
same,inhibition,[5],-3% (inactive)
same,fluorescence ratio (interference),[6],0.9 (inactive)
same,outcome,[7],inactive
COc1cc2c(c(OC)c1OC)-c1ccc(OC)c(=O)cc1[C@@H](NC(C)=O)CC2,inhibition,[8],-76.8%
same,score,[9],1.26
same,rescue above control,[10],-5.06
same,cytochrome c release ratio,[11],0.87
same,inhibition of aggregation,[12],97.2%
same,glutamate uptake change,[13],-10.3%
same,aggregation suppression score,[14],1.64
same,period change,[4],-0.41 h (inactive)
same,inhibition,[5],-1% (inactive)
same,fluorescence ratio (interference),[6],1 (inactive)
same,AC50,[1],0.0295 µM (active)
same,outcome,[7],inactive
COc1cccc2c1C(=O)c1c(O)c3c(c(O)c1C2=O)C[C@@](O)(C(C)=O)C[C@@H]3O[C@H]1C[C@H](N)[C@H](O)[C@H](C)O1,AC50,[1],0.118 µM (active)
same,SSMD,[2],-15.6
same,cell count,[2],7130
same,plate-normalised HSF1 focus index,[2],0.198 (active)
CNC1CCCN(c2c(F)cc3c(=O)c(C(=O)O)cn(C4CC4)c3c2OC)C1 (stereo not given),outcome,[1],inactive
NC(N)=NC(N)=NCCc1ccccc1,outcome,[1],inactive
CCCCCCCCCCCCCCCCCCCCCCO,outcome,[3],inactive
CCN(CC)C(=O)c1ccc(O)c(OC)c1,period change,[4],-1.55 h (active)
same,inhibition,[5],0% (inactive)
same,fluorescence ratio (interference),[6],1 (inactive)
same,outcome,[7],inactive
O=C(O)c1cc(=O)[nH]c(=O)[nH]1,outcome,[1],inactive
Cn1c(=O)c2c(ncn2CC2OCCO2)n(C)c1=O,outcome,[1],inactive
CN(N=O)C(=O)N[C@@H]1[C@@H](O)[C@H](O)[C@@H](CO)O[C@@H]1O,inhibition,[8],-0.83%
same,score,[9],1.48
same,rescue above control,[10],-12.1
same,cytochrome c release ratio,[11],1.09
same,inhibition of aggregation,[12],69%
same,glutamate uptake change,[13],-14.8%
same,inclusion score,[15],2
same,aggregation suppression score,[14],1.03
same,outcome,[1],inactive
O=C(O)[C@H](O)[C@@H](O)[C@H](O[C@@H]1O[C@H](CO)[C@H](O)[C@H](O)[C@H]1O)[C@H](O)CO,outcome,[1],inactive
CC(=O)c1ccc2c(c1)N(CCCN(C)C)c1ccccc1S2,outcome,[7],inactive
Clc1ccc(Cn2c(CN3CCCC3)nc3ccccc32)cc1,period change,[4],0.175 h (inactive)
same,inhibition,[5],0% (inactive)
same,fluorescence ratio (interference),[6],1 (inactive)
same,outcome,[7],inactive
Cc1nc(Nc2ncc(C(=O)Nc3c(C)cccc3Cl)s2)cc(N2CCN(CCO)CC2)n1,AC50,[1],16.6 µM (active)
same,SSMD,[2],-0.87
same,cell count,[2],6550
same,plate-normalised HSF1 focus index,[2],0.957 (inactive)
COc1ccc2[nH]c(S(=O)Cc3ncc(C)c(OC)c3C)nc2n1 (stereo not given),outcome,[1],inactive
CCN(C)C(=O)Oc1cccc([C@H](C)N(C)C)c1,outcome,[3],inactive
